Data published in PubChem BioAssay (EPA / NIEHS).
More than one record can exist for a structure, and the calls need not agree. Active and inactive are the calls of the source. How the source made its calls: active means hit-call score of the fitted dose curve at least 0.9, where 1 is the maximum; inactive means score below 0.9.

Each molecule was assayed on Interleukin-1 alpha (IL1a), IL1A (gene 3552) (assay: BSK_LPS_IL1a: BioMAP Diversity Plus: LPS Assay for Interleukin-1 alpha (IL1a) Biomarker Activity (AID 2283080)). Settings: primary human HUVEC with PBMC; actives raise or lower the signal.
Description: BSK_LPS is a cell-based, multiplexed-readout assay that uses umbilical vein endothelium and peripheral blood mononuclear cells, a human vascular primary cell co-culture, with measurements taken at 24 hours after chemical dosing in a 96-well plate.BSK_LPS_IL1a is an assay component measured in the BSK_LPS assay. It measures IL-a antibody related to regulation of gene expression using ELISA technology.Data from the assay component BSK_LPS_IL1a was analyzed into 1 assay endpoint. This assay endpoint, BSK_LPS_IL1a, was analyzed with bidirectional fitting relative to DMSO as the negative control and baseline of activity. Using a type of binding reporter, gain or loss-of-signal activity can be used to understand changes in the signaling as they relate to the gene IL1A. Furthermore, this assay endpoint can be referred to as a primary readout, because this assay has produced multiple assay endpoints where this one serves a signaling function. To generalize the intended target to other relatable targets, this assay endpoint is annotated to the cytokine intended target family, where the subfamily is interleukins.
The levels of cell surface (or secreted, indicated by the prefix "s") biomarker endpoints were measured by ELISA. Overt cytotoxicity to cells in confluent adherent cultures (all systems other than the BT system) was assessed by measuring total protein levels using sulforhodamine B (SRB) staining in parallel cultures at the time of biomarker measurements, indicated as SRB endpoints. For proliferation assays for adherent cell types, individual cell types are cultured at sub-confluence and relative cell numbers quantified by SRB staining at time points optimized for each system (48 h: 3C and CASM3C systems; 72 h: BT and HDF3CGF systems; 96 h: SAg system). SRB was performed by staining cells with 0.1% SRB after fixation with 10% TCA and reading wells at 560 nm.Viability and proliferation of PBMC (T cells) was quantified by Alamar Blue reduction for the SAg and BT systems. For PBMC viability (referred to as PBMC Cytotoxicity within the assay endpoint names), cells were plated (75,000/well in a 96-well plate) and then chemical samples added for 1 h before addition of activators, SEB and TSST-1 (20 ng/mL final concentration each). Cells were incubated for 90 h. Then, Alamar Blue (20 uL/well) (Invitrogen, Cat DAL1100) was added for 6 h, and the plates were read with a fluorescence microplate reader at 546/580 nm (excitation/emission). For PBMC proliferation, cells were plated and activated as above but incubated for only 16 h prior to addition of Alamar Blue. Plates were read after 6 h.
`CN(C)c1ccc(C(c2ccccc2)c2ccc(N(C)C)cc2)cc1` was tested, and the AC50 was 34.7 µM (active). In the case of `CCCCC(CC)COC(=O)C=Cc1ccc(OC)cc1` (stereo not drawn), the outcome is reported as “inactive”. `CC[N+](CC)(CC(=O)Nc1c(C)cccc1C)Cc1ccccc1` was tested, and the outcome was “inactive”. With `O=[N+]([O-])c1cc(S(=O)(=O)Nc2ccccc2)ccc1Nc1ccccc1` the outcome was “inactive”. With `COc1ccccc1Oc1c(NS(=O)(=O)c2ccc(C(C)(C)C)cc2)nc(-c2ncccn2)nc1OCCO` the AC50 was 10.4 µM (active) and the outcome was “inactive”. With `OC(C(F)(F)F)(C(F)(F)F)C(O)(C(F)(F)F)C(F)(F)F` the outcome was “inactive”. In the case of `CN(C)CCC(c1ccc(Cl)cc1)c1ccccn1` (stereo not drawn), the outcome is reported as “inactive”. `CC(C)C1OCCN1CCOC(=O)NCCCCCCNC(=O)OCCN1CCOC1C(C)C` (stereo not drawn) was tested, and the outcome was “inactive”. In the case of `CC(C)CC(=O)CC(C)CC(C)C` (stereo not drawn), the AC50 is reported as 35 µM (active). With `COC(=O)/C=C\C(=O)OC` the outcome was “inactive”. With `COc1cc(CNC(=O)CCCC/C=C/C(C)C)ccc1O` the outcome was “inactive”. For `CN(C)Cc1cc(C(C)(C)C)c(O)c(C(C)(C)C)c1`, the outcome was “inactive”. For `O=C(C(=O)c1ccccc1)c1ccccc1`, the outcome was “inactive”. For `Oc1cccc2ccccc12`, the outcome was “inactive”. `CCCCCCCCCCC1CO1` (stereo not drawn) was tested, and the AC50 was 31.8 µM (active). In the case of `Sc1nc2ccccc2s1`, the outcome is reported as “inactive”. `Cc1c(C(N)=O)cc([N+](=O)[O-])cc1[N+](=O)[O-]` was tested, and the outcome was “inactive”. In the case of `CCC(C)=NO`, the outcome is reported as “inactive”. In the case of `CCC[Si](OC(C)=O)(OC(C)=O)OC(C)=O`, the outcome is reported as “inactive”. With `CCCCCCCCCCCCCCCCCC[N+](C)(C)C` the AC50 was 1.22 µM (active). With `C1CN(CCOCCN2CCOCC2)CCO1` the outcome was “inactive”. For `COc1ccc(C(=O)c2ccccc2O)c(O)c1`, the outcome was “inactive”. In the case of `CCCCCCC(O)CCCCCCCCCCC(=O)OC` (stereo not drawn), the outcome is reported as “inactive”. In the case of `Cc1cc(-n2nc3ccc(Cl)cc3n2)c(O)c(C(C)(C)C)c1`, the outcome is reported as “inactive”. With `CCCCCCCCCC/C=C/C1CC(=O)OC1=O` (stereo not drawn) the outcome was “inactive”. For `Cc1cccnc1`, the outcome was “inactive”. With `CC[N+](CC)(CC(=O)Nc1c(C)cccc1C)Cc1ccccc1` (tested in a mixture with another compound) the outcome was “inactive”.
